This is an account of results in PubChem BioAssay (Tox21).

Structures are written as SMILES. Results filed as inconclusive are left out. Unmarked numbers belong to inactive results. Active and inactive are the calls of the source. Unless noted, calls come from the whole dose curve; as a rule, active = well fitted curve in the direction sought with a large enough effect in the repeat runs; inconclusive = weak or mixed curves; inactive = no such curve, though single readings can be large; an effect the other way counts as inactive or inconclusive.

Assay [1] in a line: qHTS assay to identify small molecule antagonists of the retinoid acid receptor (RAR) signaling pathway - cell viability counter screen (AID 1159551). Note: nearly all actives have a fitted effect of over 35% in size. An outline of the steps:
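C3RL4 cells were seeded overnight at 37 C, then treated with compounds plus 1 uM (final) retinol for 6 h at 37 C. Viability was read as ATP by CellTiter-Glo luminescence after 30 min at room temperature.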

A short description of assay [2]: qHTS assay to identify small molecule antagonists of the retinoic acid receptor (RAR) signaling pathway (AID 1159552; note: nearly all actives have a fitted effect of over 50% in size; note: potency is the fitted concentration of half-maximal effect). Put shortly: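 Antagonism of retinol-induced RARE reporter activity was measured in C3RL4 cells. Exposure to compounds and 1 uM final retinol lasted 6 hr at 37 C, with luminescence as endpoint.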
For orientation: qHTS replaces the single test concentration by a dilution series.

Assay [3] is described as follows: qHTS assay to identify small molecule antagonists of the estrogen related receptor (ERR) signaling pathway from Tox21 library - cell viability counter screen (AID 1224834). Note: nearly all actives have a fitted effect of over 30% in size. An outline of the steps: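 ERR reporter cells were plated 6 h before compound addition, then exposed to test compounds in DMSO for 17.5 h at 37 C. Viability was read as CellTiter-Fluor fluorescence after a 30-minute incubation at 37 C.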

Assay [4] deals with Luciferin 4-monooxygenase (Photinus pyralis) (UniProt P08659). The assay can be described thus: qHTS assay to identify small molecule inhibitors of firefly luciferase (AID 1224835). Note: nearly all actives have a fitted effect of over 25% in size. Note: potency is the fitted concentration of half-maximal effect. An outline of the steps:
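Inhibition of purified Photinus luciferase is measured by luminescence. Substrate levels (D-luciferin, ATP) sit at their KM values. Each compound is tested in a concentration series.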

Assay [5] can be described thus: qHTS assay to identify small molecule agonists of the constitutive androstane receptor (CAR) signaling pathway - cell viability counter screen (AID 1224836). Note: series mostly up to about 92 µM; nearly all actives have a fitted effect of over 45% in size. An outline of the steps: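 Double-stable HepG2 hepatoma cells (hCAR plus CYP2B6-2.2kb) are treated for 23 h at 37 C with test compounds in 15-point concentration series. PK11195 at 0.75 uM final is co-added. Cell viability is quantified by CellTiter-Fluor.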

A short description of assay [6]: qHTS assay to identify small molecule antagonists of the constitutive androstane receptor (CAR) signaling pathway - cell viability counter screen (AID 1224837). Note: series mostly up to about 92 µM; nearly all actives have a fitted effect of over 45% in size. An outline of the steps:
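HepG2 cells stably expressing hCAR and a CYP2B6-2.2kb reporter were plated and pre-incubated 4 hr at 37 C/5% CO2, then given compounds at 15 concentrations plus 50 nM CITCO (final). After 23 hr, viability was read by CellTiter-Fluor fluorescence.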

Assay [7] in a line: qHTS assay to identify small molecule antagonists of the estrogen related receptor signaling pathway with the pleiotropic PPARgamma coactivator (PGC) from Tox21 10K library - cell viability counter screen (AID 1224840; active = well fitted cell-killing curve with a large enough effect in the repeat runs, not every such curve was filed as active; note: nearly all actives have a fitted effect of over 40% in size). Put shortly:
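PGC/ERR cells were seeded at 2,000 cells/well and left 6 hours at 37 C/5% CO2 before pin-tool addition of compounds in DMSO. After 17.5 hours at 37 C, CellTiter-Fluor was added and fluorescence read 30 minutes later.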

The nature of assay [8]: qHTS assay to identify small molecule agonists of the estrogen related receptor signaling pathway with the pleiotropic PPARgamma coactivator (PGC) from Tox21 10K library (AID 1224842). Note: nearly all actives have a fitted effect of over 15% in size. An outline of the steps: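 Luminescence from One-Glo (30 min, room temperature) measured after PGC/ERR cells had 18 h at 37 C with pinned compound (23 nL in DMSO). Cells had been seeded at 2,000 per well and pre-incubated 6 h.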

Assay [9] deals with Thyrotropin receptor (Homo sapiens) (UniProt P16473). The assay can be described thus: qHTS assay to identify small molecule agonists of the thyroid stimulating hormone receptor (TSHR) signaling pathway (AID 1224843; calls by dose curve; note: nearly all actives have a fitted effect of over 45% in size; note: potency is the fitted concentration of half-maximal effect). Put shortly: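 Screening of the Tox21 10K collection used HEK293 cells engineered with TSHR at 800 cells per well. After a 30-min room-temperature compound exposure, HTRF cAMP reagents were added and fluorescence recorded 1 h later.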

Assay [10] has as its target Nuclear receptor subfamily 1 group I member 3 (Homo sapiens) (UniProt Q14994). The assay can be described thus: qHTS assay to identify small molecule agonists of the constitutive androstane receptor (CAR) signaling pathway (AID 1224839). Note: nearly all actives have a fitted effect of over 15% in size. Note: potency is the fitted concentration of half-maximal effect. An outline of the steps: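 Readout: firefly luciferase luminescence via ONE-Glo. System: HepG2 double-stable for hCAR and CYP2B6-2.2kb. Conditions: 15-point compound titration, PK11195 at 0.75 uM final, 24 h incubation.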

Assay [11] is described as follows: qHTS assay to identify small molecule antagonists of the estrogen related receptor signaling pathway with the pleiotropic PPARgamma coactivator (PGC) from Tox21 10K library (AID 1224841; call rule not given here; note: actives are mostly falling curves and most rising ones were filed inactive; nearly all actives have a fitted effect of over 50% in size; note: potency is the fitted concentration of half-maximal effect). An outline of the steps:
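PGC/ERR reporter cells were seeded at 2,000 cells/well and held 6 hours at 37 C/5% CO2 before pin-tool addition of compounds in DMSO. After 18 hours at 37 C, One-Glo was added and luminescence read after 30 minutes at room temperature.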

Assay [12] is described as follows: qHTS assay to identify small molecule agonists of the RXR signaling pathway - cell viability counter screen (AID 1159529).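 Note: HEK 293T cells carrying an RXR-alpha UAS beta-lactamase reporter; series mostly up to about 77 µM; nearly all actives have a fitted effect of over 50% in size.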 Put shortly:
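Counter screen: CellTiter-Glo luminescence. Cells: RXR-alpha-UAS-bla HEK 293T. Medium: 2% charcoal-stripped FBS. Treatment: 16 h, 37 C. Reagent incubation: 30 min, RT.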

In assay [13] the target is Nuclear receptor subfamily 1 group I member 3 (Homo sapiens) (UniProt Q14994). In words: qHTS assay to identify small molecule antagonists of the constitutive androstane receptor (CAR) signaling pathway (AID 1224838). Note: nearly all actives have a fitted effect of over 40% in size. Put shortly:
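HepG2 cells stably co-transfected with hCAR and a CYP2B6-2.2kb luciferase reporter were seeded 4 h before compound addition at 15 concentrations. Cells were stimulated with 50 nM CITCO (final) for 24 h at 37 C; luciferase luminescence was then read.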

Assay [14] in a line: qHTS assay to identify small molecule agonists of the retinoic acid receptor (RAR) signaling pathway (AID 1159553). Note: potency is the fitted concentration of half-maximal effect. An outline of the steps: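 C3RL4 cells carrying a RARE luciferase reporter were plated overnight at 37 C, then exposed to compounds in DMSO for 6 hr at 37 C and 5% CO2. Luminescence was read 30 min after luciferase reagent addition at room temperature.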
A short description of assay [15]: qHTS assay to identify small molecule antagonists of the estrogen related receptor (ERR) signaling pathway - cell viability counter screen (AID 1224818).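 Note: series mostly up to about 46 µM; viability measured after 17.5 h of compound exposure.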 Put shortly: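 ERR reporter cells plated 6 h at 37 C/5% CO2, then compounds in DMSO pin-transferred and incubated 17.5 h at 37 C. Viability read as CellTiter-Fluor fluorescence after 30 min at 37 C.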
Assay [16] in a line: qHTS assay to identify small molecule antagonists of the estrogen related receptor signaling pathway with the pleiotropic PPARgamma coactivator (PGC) cell viability counter screen (AID 1224822; note: series mostly up to about 46 µM). An outline of the steps: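 PGC/ERR cells were seeded at 2,000 cells/well, rested 6 h at 37 C/5% CO2, then given compounds in DMSO by pin tool and incubated 17.5 h at 37 C. Viability came from CellTiter-Fluor fluorescence after 30 min.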

Luciferin 4-monooxygenase (Photinus pyralis), sequence (P08659 whole entry, looked up): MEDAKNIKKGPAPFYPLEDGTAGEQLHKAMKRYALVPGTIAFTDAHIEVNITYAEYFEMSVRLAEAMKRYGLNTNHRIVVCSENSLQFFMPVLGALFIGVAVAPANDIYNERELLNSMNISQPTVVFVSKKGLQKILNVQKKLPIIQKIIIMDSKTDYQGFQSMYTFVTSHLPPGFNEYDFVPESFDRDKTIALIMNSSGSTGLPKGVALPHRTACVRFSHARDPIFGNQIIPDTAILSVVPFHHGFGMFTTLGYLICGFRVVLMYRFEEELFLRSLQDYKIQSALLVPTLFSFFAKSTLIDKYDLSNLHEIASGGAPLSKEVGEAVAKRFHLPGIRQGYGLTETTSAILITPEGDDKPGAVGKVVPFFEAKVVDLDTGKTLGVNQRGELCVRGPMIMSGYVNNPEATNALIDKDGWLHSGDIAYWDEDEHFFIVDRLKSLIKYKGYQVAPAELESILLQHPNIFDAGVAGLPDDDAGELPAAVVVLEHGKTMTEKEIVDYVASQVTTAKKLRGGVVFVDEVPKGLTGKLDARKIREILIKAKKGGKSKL
Thyrotropin receptor (Homo sapiens), sequence (P16473 whole entry, looked up): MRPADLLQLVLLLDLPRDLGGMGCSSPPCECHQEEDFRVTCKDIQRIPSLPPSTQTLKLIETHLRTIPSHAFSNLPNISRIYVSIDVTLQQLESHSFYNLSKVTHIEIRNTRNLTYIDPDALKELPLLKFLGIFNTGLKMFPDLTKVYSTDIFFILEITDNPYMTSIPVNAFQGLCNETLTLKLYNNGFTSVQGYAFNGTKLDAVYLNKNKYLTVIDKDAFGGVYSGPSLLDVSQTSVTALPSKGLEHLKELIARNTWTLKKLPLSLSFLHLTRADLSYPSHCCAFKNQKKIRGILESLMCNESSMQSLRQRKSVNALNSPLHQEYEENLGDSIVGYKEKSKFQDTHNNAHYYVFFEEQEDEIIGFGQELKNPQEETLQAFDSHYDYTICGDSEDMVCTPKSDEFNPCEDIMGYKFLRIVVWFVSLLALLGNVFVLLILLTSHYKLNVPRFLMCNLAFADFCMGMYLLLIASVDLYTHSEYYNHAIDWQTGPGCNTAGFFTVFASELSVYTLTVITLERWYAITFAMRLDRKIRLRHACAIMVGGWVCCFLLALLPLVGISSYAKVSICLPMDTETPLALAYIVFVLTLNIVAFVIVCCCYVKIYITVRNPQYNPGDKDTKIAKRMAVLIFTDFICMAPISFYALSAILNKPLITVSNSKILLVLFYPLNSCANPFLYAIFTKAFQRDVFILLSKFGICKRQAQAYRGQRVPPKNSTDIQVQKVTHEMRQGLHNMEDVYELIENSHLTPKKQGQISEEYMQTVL
Nuclear receptor subfamily 1 group I member 3 (Homo sapiens), sequence (Q14994 whole entry, looked up): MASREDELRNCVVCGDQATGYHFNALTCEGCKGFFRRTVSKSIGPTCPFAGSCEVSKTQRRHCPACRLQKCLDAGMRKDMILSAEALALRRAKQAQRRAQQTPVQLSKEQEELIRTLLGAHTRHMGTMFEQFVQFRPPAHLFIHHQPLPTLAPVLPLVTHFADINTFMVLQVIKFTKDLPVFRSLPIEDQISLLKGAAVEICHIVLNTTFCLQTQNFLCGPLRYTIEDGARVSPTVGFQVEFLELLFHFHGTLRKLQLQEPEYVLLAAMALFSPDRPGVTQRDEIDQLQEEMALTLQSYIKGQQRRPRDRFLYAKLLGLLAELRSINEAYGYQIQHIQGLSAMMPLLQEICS

Regarding `ClC1=C(Cl)[C@]2(Cl)[C@@H]3[C@H]4C[C@H]([C@@H]5O[C@H]45)[C@@H]3[C@@]1(Cl)C2(Cl)Cl`, the Potency entry in [1], in assay [2], in assay [3], in assay [4], in [5] and in assay [6] was “inactive” each time. Besides, the Potency entry in assay [7] and in assay [8] was “inactive” throughout. In addition, the Potency in assay [9] is 4.32 µM (active).

For `CCOP(=S)(NC(C)C)Oc1ccccc1C(=O)OC(C)C` (stereo unspecified), the Potency in assay [2] was 54.5 µM (active); in assay [10] it was 7.7 µM (active); in [11], 30.6 µM (active). Moreover, the Potency result in [4], in [5], in [6], in assay [8] and in [9] was “inactive” throughout.

Consider `CSC(C)(C)/C=N/O`, for which the Potency result in assay [12], in [4], in assay [5], in assay [13], in assay [10] and in assay [7] was “inactive” in each case. Also, in assay [9], the Potency result is “inactive”.

For `CCO/N=C(\CC)C1=C(O)CC(c2c(C)cc(C)cc2C)CC1=O` (stereo unspecified), the Potency result in assay [14], in assay [15], in [16], in assay [4], in assay [5] and in assay [6] was “inactive” in each case. In addition, the Potency result in assay [13] and in assay [7] was “inactive” each time.

In the case of `C#CCC1=C(C)C(OC(=O)C2C(C=C(C)C)C2(C)C)CC1=O` (stereo unspecified), the Potency entry in [14], in assay [4], in [6], in [13] and in [8] was “inactive” each time. Also, the Potency in [10] and in [9] was 60.7 µM (active) in each case.

Regarding `CCCCCCCc1ccc(O)cc1`, the Potency entry in [1], in assay [2], in assay [5], in [13], in assay [7] and in assay [9] was “inactive” each time. Besides, the Potency in [14] is 8.63 µM (active).

For `O=c1[nH]c(Cl)c(Cl)cc1Cl`, the Potency result in assay [1], in [2], in assay [14], in assay [3], in assay [4] and in assay [6] was “inactive” each time. Further, the Potency entry in [13], in assay [10], in assay [7], in assay [8] and in assay [9] was “inactive” in each case.

As for `Brc1ccc(Oc2ccc(Br)cc2Br)c(Br)c1`, the Potency result in assay [2], in [3], in [5], in [6], in assay [13] and in assay [7] was “inactive” in each case. Moreover, the Potency result in assay [11] is “inactive”. In addition, the Potency in assay [14] is 13.7 µM (active); in [4], 35.6 µM (active); in [10] it was 54.5 µM (active).

Consider `NC1CCC(CC2CCC(N)CC2)CC1` (stereo unspecified), for which the Potency entry in assay [1], in [4], in [5], in assay [6], in assay [13] and in [10] was “inactive” in each case.

Take `CCOP(=S)(OCC)Oc1cc(C)nc(N(CC)CC)n1`: the Potency entry in [1], in assay [3], in assay [4], in assay [5], in assay [6] and in assay [13] was “inactive” each time. The Potency result in assay [7] and in [8] was “inactive” throughout.
